± gives the standard deviation of the averaged measurements.

Experiment [1] concerns Renilla luciferase (RLuc). The experiment can be described thus: residual bioluminescent signal relative to negative (DMSO) control; higher = less interference (more residual luciferase signal). The essentials:
(§1)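 Purified firefly, NanoLuc or Renilla luciferase was tested with each metal salt at 0.01, 1 and 5 mM final, in 384-well plates. Buffers were screening or HEPES. Salts in water were pre-incubated with enzyme for 10 min at room temperature, and luminescence was read 10 min after substrate addition. Wells were run in triplicate. Residual signal is each well's luminescence as a percentage of the mean vehicle (DMSO) control on the same plate.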

In experiment [2] the test system is NanoLuc luciferase (NLuc). Described as above. The essentials:
as §1

[3] abbreviates: metal salt concentration 0.01 mM, HEPES conditions (100 mM HEPES, 0.05% BSA, 0.3 M sodium ascorbate, pH 7.5).
Where [4] appears, read: metal salt concentration 0.01 mM, screening conditions (50 mM Tris-HCl, […] KH2PO4, […] NaCl, 0.25 mM EDTA, 0.1% BSA, 0.3 M sodium ascorbate, pH 7.4).
[5] abbreviates: metal salt concentration 1 mM, HEPES conditions (100 mM HEPES, 0.05% BSA, 0.3 M sodium ascorbate, pH 7.5).
Setting [6] is: metal salt concentration 1 mM, screening conditions (50 mM Tris-HCl, […] KH2PO4, […] NaCl, 0.25 mM EDTA, 0.1% BSA, 0.3 M sodium ascorbate, pH 7.4).
Where [7] appears, read: metal salt concentration 5 mM, HEPES conditions (100 mM HEPES, 0.05% BSA, 0.3 M sodium ascorbate, pH 7.5).
The mark [8] stands for this setting: metal salt concentration 5 mM, screening conditions (50 mM Tris-HCl, […] KH2PO4, […] NaCl, 0.25 mM EDTA, 0.1% BSA, 0.3 M sodium ascorbate, pH 7.4).
Setting [9] is: metal salt concentration 0.01 mM, HEPES conditions (100 mM HEPES, 0.1% BSA, pH 7.5).
Where [10] appears, read: metal salt concentration 0.01 mM, screening conditions (PBS, 0.1% BSA, pH 7.4).
Where [11] appears, read: metal salt concentration 1 mM, HEPES conditions (100 mM HEPES, 0.1% BSA, pH 7.5).
[12] abbreviates: metal salt concentration 1 mM, screening conditions (PBS, 0.1% BSA, pH 7.4).
The mark [13] stands for this setting: metal salt concentration 5 mM, HEPES conditions (100 mM HEPES, 0.1% BSA, pH 7.5).
Where [14] appears, read: metal salt concentration 5 mM, screening conditions (PBS, 0.1% BSA, pH 7.4).

Turning to `O.O.O.O.O.O.O.O=S(=O)([O-])[O-].[Mg+2]` [magnesium sulfate], the residual bioluminescent signal in experiment [1] (setting [3]) is 85.7 ± 4.6%; in experiment [1] (setting [4]), 88.5 ± 5.2%; in experiment [1] (setting [5]) it was 99.3 ± 11%; in experiment [1] (setting [6]) it was 93.1 ± 12%; in experiment [1] (setting [7]), 97.7 ± 5.9%; in experiment [1] (setting [8]) it was 109 ± 27%.
As to `O.O.O.O.O.O.O.O.O.O.O=S(=O)([O-])[O-].[Na+].[Na+]` [sodium sulfate], the residual bioluminescent signal was 96 ± 3.7% in experiment [2] (setting [9]); 96.8 ± 5% in experiment [2] (setting [10]); 96.8 ± 4% in experiment [2] (setting [11]); 96 ± 4.3% in experiment [2] (setting [12]); 98.4 ± 1.1% in experiment [2] (setting [13]); 95.6 ± 4.4% in experiment [2] (setting [14]). The residual bioluminescent signal in experiment [1] (setting [3]) worked out at 112 ± 4.9%; in experiment [1] (setting [4]), 111 ± 1.9%; in experiment [1] (setting [5]), 75.1 ± 66%; in experiment [1] (setting [6]) it was 108 ± 9.8%; in experiment [1] (setting [7]), 118 ± 11%; in experiment [1] (setting [8]), 109 ± 13%.
Take `[Cl][Pt-2]([Cl])([Cl])[Cl].[K+].[K+]` [potassium tetrachloroplatinate(II)]: the residual bioluminescent signal in experiment [2] (setting [9]) is 91.45 ± 0.79%; in experiment [2] (setting [10]), 99.8 ± 2.3%; in experiment [2] (setting [11]) it was 8.06 ± 0.51%; in experiment [2] (setting [12]), 7.81 ± 1.1%; in experiment [2] (setting [13]) it was 7.52 ± 0.31%; in experiment [2] (setting [14]) it was 5.07 ± 0.66%. Also, the residual bioluminescent signal in experiment [1] (setting [3]) came out at 93.6 ± 1.9%; in experiment [1] (setting [4]), 96.1 ± 1.4%; in experiment [1] (setting [5]), 16.3 ± 9.4%; in experiment [1] (setting [6]) it was 8.11 ± 2.9%; in experiment [1] (setting [7]) it was 3.38 ± 2.1%; in experiment [1] (setting [8]) it was 1.17 ± 0.82%.
On to `O=C([O-])[O-].[Cs+].[Cs+]` [caesium carbonate], for which the residual bioluminescent signal in experiment [1] (setting [3]) was determined as 91.5 ± 6.8%; in experiment [1] (setting [4]), 94.9 ± 6.5%; in experiment [1] (setting [5]), 100 ± 11%; in experiment [1] (setting [6]), 93 ± 4.2%; in experiment [1] (setting [7]), 87.4 ± 1.1%; in experiment [1] (setting [8]), 87.8 ± 5.2%.
For the compound `[Cl][Fe]([Cl])[Cl]` [iron(III) chloride], the residual bioluminescent signal came to 91.5 ± 7.9% in experiment [1] (setting [3]); 94.1 ± 10% in experiment [1] (setting [4]); 2.32 ± 0.56% in experiment [1] (setting [5]); 39.9 ± 12% in experiment [1] (setting [6]); 0.985 ± 0.12% in experiment [1] (setting [7]); 0.807% in experiment [1] (setting [8]).
In the case of `O=S(=O)([O-])[O-].[Mn+2]` [manganese(II) sulfate], the residual bioluminescent signal in experiment [2] (setting [9]) worked out at 93.9 ± 2.1%; in experiment [2] (setting [10]), 96.1 ± 2.1%; in experiment [2] (setting [11]) it was 95 ± 3%; in experiment [2] (setting [12]), 92.7 ± 1.3%; in experiment [2] (setting [13]), 96 ± 1.4%; in experiment [2] (setting [14]) it was 73.4 ± 2.1%. Also, the residual bioluminescent signal in experiment [1] (setting [3]) amounted to 112 ± 9.2%; in experiment [1] (setting [4]), 103 ± 12%; in experiment [1] (setting [5]), 101 ± 3.7%; in experiment [1] (setting [6]), 102 ± 5.1%; in experiment [1] (setting [7]) it was 71.9 ± 9.5%; in experiment [1] (setting [8]), 108.6 ± 0.66%.
For the compound `O=C([O-])[O-].[K+].[K+]` [potassium carbonate], the residual bioluminescent signal turned out to be 90.4 ± 4.2% in experiment [1] (setting [3]); 88.9 ± 2.2% in experiment [1] (setting [4]); 93.2 ± 9.6% in experiment [1] (setting [5]); 92.2 ± 5.6% in experiment [1] (setting [6]); 96.4 ± 7% in experiment [1] (setting [7]); 76.8 ± 4.4% in experiment [1] (setting [8]).
`CC#N.CC#N.CC#N.CC#N.F[B-](F)(F)F.[Cu+]` [tetrakis(acetonitrile)copper(I) tetrafluoroborate]: the residual bioluminescent signal in experiment [1] (setting [3]) came to 98.7 ± 11%; in experiment [1] (setting [4]) it was 103 ± 2.8%; in experiment [1] (setting [5]), 0.774 ± 0.32%; in experiment [1] (setting [6]) it was 0.538 ± 0.36%; in experiment [1] (setting [7]), 1.06 ± 0.76%; in experiment [1] (setting [8]) it was 0.628 ± 0.43%.
Take `[Cl-].[Na+]` [sodium chloride]: the residual bioluminescent signal in experiment [1] (setting [3]) stood at 97.4 ± 13%; in experiment [1] (setting [4]), 91.3 ± 5.2%; in experiment [1] (setting [5]), 104 ± 18%; in experiment [1] (setting [6]), 88.6 ± 1.3%; in experiment [1] (setting [7]) it was 111 ± 5%; in experiment [1] (setting [8]) it was 94.4 ± 11%.
As to `[Cl][Fe][Cl]` [iron(II) chloride], the residual bioluminescent signal in experiment [1] (setting [3]) worked out at 62.9 ± 8.6%; in experiment [1] (setting [4]), 85.9 ± 6.2%; in experiment [1] (setting [5]) it was 1.9 ± 1.7%; in experiment [1] (setting [6]), 3.45 ± 1.9%; in experiment [1] (setting [7]) it was 0.774 ± 0.53%; in experiment [1] (setting [8]) it was 0.404 ± 0.27%.
`O=S(=O)([O-])[O-].[Fe+2]` [iron(II) sulfate]: the residual bioluminescent signal was 92.06 ± 0.82% in experiment [2] (setting [9]); 97.1 ± 1.1% in experiment [2] (setting [10]); 12.2 ± 3.3% in experiment [2] (setting [11]); 29 ± 1.3% in experiment [2] (setting [12]); 0.329 ± 0.23% in experiment [2] (setting [13]); 1.15 ± 0.23% in experiment [2] (setting [14]). Besides, the residual bioluminescent signal in experiment [1] (setting [3]) amounted to 83.1 ± 2.5%; in experiment [1] (setting [4]), 99.5 ± 4%; in experiment [1] (setting [5]), 2.25 ± 0.97%; in experiment [1] (setting [6]), 13.5 ± 2.4%; in experiment [1] (setting [7]), 0.704 ± 0.68%; in experiment [1] (setting [8]) it was 0.762 ± 0.34%.

The values are drawn from the supplement of paper PMC11628255, “Interference of metal ions on the bioluminescent signal of firefly, Renilla, and NanoLuc luciferases in high-throughput screening assays” (Frontiers in Chemistry, 2024).
